Screening results: PubChem BioAssay, Sanford-Burnham Center for Chemical Genomics
An excerpt weighted towards active compounds, which were near 31% of everything screened.
CYP2C9 inhib: blocks human cytochrome P450 2C9; actives 20% (n = 96,000); CYP2C9 Supersomes, luciferin-H conversion, luminescence; AID 777; inhibition, % at 5 µM; P11712;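 active = blocking of liver enzyme CYP2C9 beyond about 50% at 5 µM, limit read from the data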
Target sequence (P11712 whole entry, looked up): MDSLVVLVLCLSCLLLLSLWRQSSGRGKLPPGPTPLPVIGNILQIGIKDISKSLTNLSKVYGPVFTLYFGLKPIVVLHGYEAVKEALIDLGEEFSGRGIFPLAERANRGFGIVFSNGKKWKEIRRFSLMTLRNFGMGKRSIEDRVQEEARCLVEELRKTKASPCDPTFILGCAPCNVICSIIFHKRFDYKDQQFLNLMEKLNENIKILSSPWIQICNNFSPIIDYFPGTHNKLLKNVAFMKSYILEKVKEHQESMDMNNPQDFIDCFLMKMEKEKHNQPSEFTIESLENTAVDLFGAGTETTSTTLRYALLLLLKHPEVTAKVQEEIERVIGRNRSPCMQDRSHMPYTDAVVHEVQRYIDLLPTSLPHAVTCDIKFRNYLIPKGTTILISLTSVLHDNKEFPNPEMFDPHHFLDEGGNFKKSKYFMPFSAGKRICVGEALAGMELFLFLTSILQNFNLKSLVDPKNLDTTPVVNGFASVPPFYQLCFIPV
CYP2C19 inh: inhibitors of human CYP2C19 | CYP2C19 Supersomes, luciferin-H EGE luminescence, 30 min | inhibition, % at 5 µM | actives 21% (n = 96,000) | AID 778;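 active = CYP2C19 inhibition above a set limit at 5 µM in the primary screen, cut at about 50% in these data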
CYP2C9 act: activators of human CYP2C9; recombinant CYP2C9, luciferin-H conversion, luminescence; stronger effect = higher value; factor 1 = untreated enzyme, 0 = blocked; activation factor at 5 µM; actives 1.4% (n = 96,000); P11712;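 active = activation factor of 2 or more for CYP2C9 at a 5 µM dose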
CYP2C19 act: increases human CYP2C19 enzyme activity; activation factor at 5 µM; 96,000 tested, under 10 active; P33261; recombinant CYP2C19, luciferin-H EGE luminescence; stronger effect = higher value; 0 = fully inhibited enzyme, 1 = untreated enzyme;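 active = activation factor of at least 2 at 5 µM in the primary screen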
PLAP act: human PLAP activation; P05187; activation fold at 20 µM; actives 1.2% (n = 96,000); purified PLAP enzyme, luminescent substrate read-out; stronger effect = higher value; in the data active = activation fold above about 2
Each line names hits and unclear results; the compound was inactive in the other large screens.

CCN(CC)CCNC(=O)c1c(C)n(-c2ccccc2)c2cc(Br)c(OC)cc12	none
CCOC(=O)c1c(NC(=O)c2ccco2)sc2c1CCCCC2	CYP2C9 inhib 78
COc1ccccc1C(=O)N1CCCC1(C#N)c1ccccc1 (stereo unspecified)	CYP2C9 inhib 90
CC(C)CCn1c(=O)c2ccccc2n2c(CN(C)Cc3ccccc3)nnc12	none
O=C(CSc1ccc2c(c1)OCCO2)NCC1CCCO1 (stereo unspecified)	none
c1ccc(OCc2nc3ccccc3[nH]2)cc1	CYP2C19 inh 74.3
Cc1c(Nc2nc3ccccc3nc2N2CCN(c3ccccc3)CC2)c(=O)n(-c2ccccc2)n1C	CYP2C9 inhib 75
O=C(Nc1ncnc2sc3c(c12)CCC3)c1ccco1	CYP2C9 act 2.4
Cc1nc(CNS(=O)(=O)c2ccc3c(c2)CCCC3)cs1	CYP2C9 act 2.4
COc1ccccc1NC(=O)Cc1coc2cc(C)ccc12	CYP2C19 inh 64
CN(C(=O)c1ccncc1)c1nnc(-c2ccncc2)s1	CYP2C9 inhib 94, CYP2C19 inh 96
COc1ccc(-c2nnc3ccc(SCC(=O)N4CCOCC4)nn23)cc1	none
O=C(NCC1CCCO1)c1onc(CSc2cccc3ccccc23)c1C(=O)O (stereo unspecified)	CYP2C9 inhib 82.2
COc1ccc(NC(=O)c2ccc(-n3cccn3)nc2)c(OC)c1	none
CCOc1ccc(-c2cnc3n2CCC3)cc1	none
COC(=O)C1=C(C)OC(N)=C(C#N)C1c1ccccc1F (stereo unspecified)	CYP2C19 inh 64.4
Cc1cc(C(=O)N2CCc3ccccc32)n(-c2ccccc2)n1	CYP2C9 inhib 68, CYP2C19 inh 75
CC1(C)Cc2c(C#N)c(N3CCOCC3)nc(Cc3ccccc3)c2CO1	CYP2C9 inhib 77, CYP2C19 inh 93
COc1ccccc1NC(=O)CNC(=O)c1ccccc1C	none
CCCC(=O)c1cc(F)c(N2CCN(S(=O)(=O)c3ccccc3)CC2)cc1C	none
CCNc1nc(NC(C)CC)nc(Oc2ccc(=O)[nH]n2)n1 (stereo unspecified)	CYP2C19 inh 50
Cc1[nH]nc2c1C(c1cn[nH]c1-c1ccc(F)cc1)C(C#N)=C(N)O2 (stereo unspecified)	none
COc1cc(OC)cc(C(=O)N/N=C/c2ccc(OC)c(COc3ccc4ccccc4c3)c2)c1	none
C/C(=N\NC(=O)CSCc1ccc(Cl)cc1)c1ccc2c(c1)OCCO2	CYP2C9 inhib 64, CYP2C19 inh 84
O=C(Nc1ccc(NC(=O)C2CCCCC2)nc1)c1ccco1	CYP2C19 inh 61.3
COc1ccccc1OCCSc1nnc(C)n1-c1ccccc1	CYP2C19 inh 77.4
COc1ccc(C2c3c(ncn(CCN4CCOCC4)c3=N)Oc3ccc4ccccc4c32)cc1OC (stereo unspecified)	none
COc1cc(C2C(C(=O)N3CCOCC3)=C(C)NC3=C2C(=O)CCC3)ccc1OC(C)=O (stereo unspecified)	none
COc1ccc(S(=O)(=O)N2CCC(C(=O)NCc3ccccn3)CC2)cc1Cl	CYP2C9 act 2.2
O=P1(Nn2cnnc2)C=C(c2ccccc2)OC(c2ccccc2)=C1	none
NC(=O)c1ccc(C(F)(F)F)n(Cc2ccccc2Cl)c1=O	CYP2C19 inh 68.7
O=C(NCC(c1ccc(F)cc1)N1CCOCC1)c1ccc(Br)o1 (stereo unspecified)	CYP2C19 inh 61
COc1cccc(-c2nnc(SCC(=O)Nc3ccc(OC)c(OC)c3)n2N)c1	none
CCOC(=O)CC1=C(C(=O)OCC)C(c2ccc(OC)cc2OC)C(C#N)=C(N)O1 (stereo unspecified)	CYP2C9 inhib 63.9
CC(=O)Nc1ccc(N(C)S(C)(=O)=O)cc1	none
COCCn1c(=NC(=O)CSC(C)=O)sc2cc(OC)ccc21	none
CCCCNC(=O)c1onc(CSc2cccc3ccccc23)c1C(=O)O	CYP2C9 inhib 96.8, CYP2C19 inh 57.7
CC(C)OC(=O)CN1CCN(C2c3ccccc3-c3ccccc32)CC1	none
CN(CCc1ccccn1)C(=O)CN(C)S(=O)(=O)c1ccc2c(c1)c(=O)n(C)c(=O)n2C	none
Cc1cccc(-n2c(N)cc(=O)nc2SCC(=O)Nc2nnc(C)s2)c1	none
O=C(Nc1nnc(-c2ccccc2Cl)o1)c1cccnc1	CYP2C9 inhib 82
O=C(Nc1cccc(C(F)(F)F)c1)c1ccc2nc(N3C(=O)CCC3=O)sc2c1	none
COc1ccc(-c2cc(C(=O)Nc3c(C)nn(Cc4ccccc4)c3C)no2)cc1	none
CCc1ccc(NS(=O)(=O)c2cc(OC)ccc2OC)cc1	CYP2C9 inhib 68, CYP2C19 inh 54
CC1C(c2ccccc2)N(C)C(c2ccccc2)CC1(O)c1ccccc1 (stereo unspecified)	CYP2C19 inh 65
COc1ccc(C2=NCN(c3ccc(C)cc3)C(=S)N2)cc1	none
CCOC(=O)C1CCN(c2c(Nc3ccc4c(c3)OCCO4)c(=O)c2=O)CC1	none
CC1(C)CC(=O)CC(=NCC(=O)O)C1	none
O=P(Cc1ccncc1)(c1ccccc1)c1ccccc1	CYP2C19 inh 60
CCN(CC)C(=O)C1CCCN(Cc2ccccc2F)C1 (stereo unspecified)	none
COc1ccc(CCNc2nc(-c3sc(N)nc3C)cs2)cc1OC	none
O=C(C1CCCN(S(=O)(=O)c2cnc[nH]2)C1)N1CCN(c2ccc(Cl)cc2)CC1 (stereo unspecified)	CYP2C9 inhib 65.2
CCOC(=O)C1=C(c2ccccc2)OC(N)=C(C#N)C1C(C)C (stereo unspecified)	none
COc1cc(C)c(S(=O)(=O)Nc2ccccc2F)cc1C	CYP2C9 inhib 52, CYP2C19 inh 88
O=C(NCCN1CCOCC1)C1CCN(c2nc3ccccc3o2)CC1	none
CCCCc1c(C)c2ccc(OC)c(/C(C)=N\O)c2oc1=O	none
O=c1cc(CO)oc(C(Nc2ccccn2)c2cccc(F)c2)c1O (stereo unspecified)	none
CCCCNC(=O)CCCn1c(=O)c2ccccc2n(CC(=O)NCCC2=CCCCC2)c1=O	CYP2C9 inhib 72.0, CYP2C19 inh 66.6
COCC(C)n1c(C)cc(C(=O)COC(=O)c2ccc3ncsc3c2)c1C (stereo unspecified)	CYP2C19 inh 78
COc1ccccc1OC(=O)CN1C(=O)c2ccccc2C1=O	none
Cc1cccc(N2CCN(Cc3ccoc3)CC2)c1C	none
CC1=C(C(=O)OCC2CCCO2)C(c2ccc(O)cc2)NC(=O)N1 (stereo unspecified)	none
Cc1ccc(C)c(NC(=S)N(CCc2nc3cc(C)c(C)cc3[nH]2)Cc2cccnc2)c1	CYP2C9 inhib 74
Cn1c(C(=O)N2CCC(C(=O)N3CCN(Cc4ccc5c(c4)OCO5)CC3)CC2)cc2sccc21	CYP2C19 inh 50.7
CCCCN(CCCC)C(=O)CSc1nnc(-c2cc(OC)c(OC)c(OC)c2)o1	none
O=C(C1COc2ccccc2O1)N1CCN(c2ccc(F)cc2)CC1 (stereo unspecified)	CYP2C9 inhib 74.9, CYP2C19 inh 85.8
CC(C)CCn1c(SCCN2CCOCC2)nc2c1c(=O)[nH]c(=O)n2C	CYP2C9 inhib 85
Cc1nc(-c2coc3c(CN(C)C)c(O)ccc3c2=O)cs1	none
O=C(Cn1nnc(-c2ccccc2)n1)Nc1ccccc1N1CCOCC1	CYP2C9 inhib 73.7, CYP2C19 inh 63.4
